Experimental findings from PubChem BioAssay (Tox21) are described below.

Assay [1] can be described thus: qHTS assay to identify small molecule agonists of H2AX (AID 1224845; active = well fitted activation curve with a large enough effect in the signal ratio in the repeat runs, not every such curve was filed as active; the % refers to the signal ratio). The method, boiled down: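 Phospho-H2AX Ser139 measured by HTRF (ex 320 nm; em 665 and 620 nm) after 24 hr antibody incubation. Compounds, 15 concentrations, 0.76% DMSO, were applied to CHO-K1 cells for 3hr at 37C before lysis.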
In general terms: In qHTS, concentration-response curves come from the screen itself.

A short description of assay [2]: qHTS assay to identify small molecule agonists of the hypoxia (HIF-1) signaling pathway (AID 1224846; active = well fitted activation curve with a large enough effect in the signal ratio in the repeat runs, not every such curve was filed as active; the % refers to the signal ratio). The method, boiled down: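 HRE-bla ME-180 beta-lactamase reporter cells in medium with 0.5% dialyzed FBS, pre-incubated 5 h then exposed to compounds 17 h at 37C, 5% CO2; reporter induction read with CCF4-AM FRET substrate.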
A short description of assay [3]: qHTS assay to identify small molecule agonists of H2AX - cell viability counter screen (AID 1224847; calls by dose curve; also: nearly all actives have a fitted effect of over 30% in size; also: potency is read from the fitted curve at half-maximal effect). The gist of the method:
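Read-out: CellTiter-Glo luminescence, 30 min RT. Cells: wild-type CHO-K1, 1000/well, 10% FBS, plated overnight at 37C. Treatment: 15 concentrations, 3 hr, 37C, 0.76% DMSO.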

Assay [4] is described as follows: qHTS assay to identify small molecule antagonists of the estrogen related receptor (ERR) signaling pathway from Tox21 library (AID 1224848). Also: nearly all actives have a fitted effect of over 50% in size. Also: potency is read from the fitted curve at half-maximal effect. The gist of the method: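 Reading was by luminescence 30 min after ONE-Glo addition. Before that, ERR cells at 2,000 per well had rested 6 h at 37 C/5% CO2 and then received pin-tooled compounds in DMSO for 18 h at 37 C.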

Assay [5] can be described thus: qHTS assay to identify small molecule agonists of the estrogen related receptor (ERR) signaling pathway from Tox21 library (AID 1224849; calls by dose curve; also: nearly all actives have a fitted effect of over 15% in size). As to conditions: ERR reporter cell line, ONE-Glo luciferase, 18 h; at 92.4 µM (top of the series) unless noted. The method, boiled down: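 ERR reporter cells (NTP line) pre-incubated 6 hours at 37 C, then exposed to compounds for 18 hours at 37 C. ONE-Glo luciferase luminescence was read after 30 minutes at room temperature.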

A short description of assay [6]: qHTS RealTime-Glo MT Cell Viability Assay in HepG2 cells - 24 hour (AID 1224867). Also: nearly all actives have a fitted effect of over 50% in size. The method, boiled down: (§1)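 Tox21 10K library screened in qHTS format on HepG2 cells carrying RealTime-Glo reagents. Compounds were added after a 5 h preincubation, and the luminescent signal from continuous culture was measured repeatedly during 40 h treatment.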
Assay [7] in a line: qHTS RealTime-Glo MT Cell Viability Assay in HEK293 cells - 32 hour (AID 1224868). Also: nearly all actives have a fitted effect of over 50% in size. Also: potency is read from the fitted curve at half-maximal effect. The gist of the method: (§2)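 Luminescence generated by NanoLuc from substrate produced by living HEK293 cells served as the viability signal. Each value reflects the reading at its stated time point during continuous 40 h compound exposure at 37 C.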
Assay [8] is described as follows: A CellTox Green Cytotoxicity Assay to monitor cytotoxicity in HEK293 cells - 0 hour (AID 1224869). Also: nearly all actives have a fitted effect of over 50% in size. The gist of the method: (§3)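 HEK293 cells, 600/well, were preincubated 5 hours and then exposed to compounds at 37 C for up to 40 hours. A cell-impermeant cyanine dye staining dead-cell DNA was read by fluorescence at 0, 8, 16, 24, 32 and 40 h time points.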
The nature of assay [9]: qHTS RealTime-Glo MT Cell Viability Assay in HepG2 cells - 40 hour (AID 1224870). Also: nearly all actives have a fitted effect of over 50% in size. The method, boiled down:
(§4)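 Real-time viability: cells seeded at 600 per well together with NanoLuc and cell-permeant prosubstrate, compounds added after 5 h incubation. Luminescence tracked at 0, 8, 16, 24, 32 and 40 h of exposure.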

Assay [10] is described as follows: qHTS RealTime-Glo MT Cell Viability Assay in HEK293 cells - 16 hour (AID 1224872). Also: nearly all actives have a fitted effect of over 50% in size. Also: potency is read from the fitted curve at half-maximal effect. The gist of the method:
as §2

A short description of assay [11]: qHTS RealTime-Glo MT Cell Viability Assay in HepG2 cells - 8 hour (AID 1224873). Also: nearly all actives have a fitted effect of over 55% in size. The method, boiled down:
as §4

A short description of assay [12]: qHTS RealTime-Glo MT Cell Viability Assay in HEK293 cells - 40 hour (AID 1224874). Also: nearly all actives have a fitted effect of over 50% in size. Also: potency is read from the fitted curve at half-maximal effect. As to conditions: RealTime-Glo luminescence; max response: stronger effect = lower value. The method, boiled down: (§5)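 600 cells/well were plated with the nonlytic NanoLuc/prosubstrate reagent, pre-incubated 5 h, then given 23 nL of compound in DMSO. Incubation at 37 C for 40 h, with luminescence from viable-cell-reduced substrate read repeatedly from 0 h.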

Assay [13] can be described thus: A CellTox Green Cytotoxicity Assay to monitor cytotoxicity in HEK293 cells - 24 hour (AID 1224875). Also: nearly all actives have a fitted effect of over 45% in size. The gist of the method:
as §3

Assay [14] in a line: A CellTox Green Cytotoxicity Assay to monitor cytotoxicity in HepG2 cells - 16 hour (AID 1224876). Also: nearly all actives have a fitted effect of over 45% in size. The method, boiled down: (§6)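 HepG2 cells, 600/well, preincubated 5 h with CellTox Green dye, then exposed to Tox21 compounds in DMSO at 37 C for up to 40 h. Dead-cell DNA fluorescence read at the indicated time point.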
The nature of assay [15]: qHTS RealTime-Glo MT Cell Viability Assay in HepG2 cells - 32 hour (AID 1224877). Also: nearly all actives have a fitted effect of over 55% in size. The method, boiled down:
as §1

Assay [16] is described as follows: A CellTox Green Cytotoxicity Assay to monitor cytotoxicity in HepG2 cells - 24 hour (AID 1224878). Also: nearly all actives have a fitted effect of over 45% in size. The method, boiled down: as §6
Assay [17] can be described thus: A CellTox Green Cytotoxicity Assay to monitor cytotoxicity in HepG2 cells - 40 hour (AID 1224879). Also: nearly all actives have a fitted effect of over 40% in size. Also: potency is read from the fitted curve at half-maximal effect. The method, boiled down:
as §6

Assay [18] is described as follows: qHTS RealTime-Glo MT Cell Viability Assay in HEK293 cells - 0 hour (AID 1224880). Also: top concentration of the series differs between compounds; nearly all actives have a fitted effect of over 45% in size. The method, boiled down: as §5
A short description of assay [19]: A CellTox Green Cytotoxicity Assay to monitor cytotoxicity in HEK293 cells - 32 hour (AID 1224881). Also: nearly all actives have a fitted effect of over 40% in size. The method, boiled down:
as §3

A short description of assay [20]: A CellTox Green Cytotoxicity Assay to monitor cytotoxicity in HEK293 cells - 40 hour (AID 1224871). Also: nearly all actives have a fitted effect of over 45% in size. The method, boiled down:
as §3

A number with no mark means an inactive call. Results filed as inconclusive are left out. Activity calls are given as the source filed them. Unless noted, calls follow the shape of the dose curve; as a rule, active = well fitted curve in the direction sought with a large enough effect in the repeat runs; inconclusive = weak or mixed curves; inactive = no such curve, though single readings can be large; an effect the other way counts as inactive or inconclusive.
% is scaled to controls: 0 for no effect and ±100 for the full control effect.

In the case of `C=CC(=O)OCC(C)C`, the Potency result in [1], in assay [3], in [4], in assay [6], in [7] and in assay [8] was “inactive” throughout. Further, the Potency result in [9], in [10], in assay [11], in [13], in assay [14] and in assay [15] was “inactive” in each case. In addition, the Potency result in assay [16], in assay [17], in assay [18] and in [19] was “inactive” each time. Besides, the result in assay [2] was inactive. For the same molecule, in assay [5], the activity change, positive = activation is 5.29%. Besides, the max response in [12] was 15.8%.
Take `Cc1ccc2ccccc2c1`: the Potency entry in [1], in assay [3], in assay [4], in [6], in assay [7] and in assay [8] was “inactive” each time. Moreover, the Potency result in [9], in [10], in assay [11], in assay [13], in assay [14] and in assay [15] was “inactive” throughout. For the same molecule, the Potency result in [16], in [17] and in [19] was “inactive” throughout. Moreover, in assay [2], the call was inactive. The activity change, positive = activation in assay [5] was -0.842%. Moreover, the max response in assay [12] was 0.388%.
As for `Clc1ccc(C2(Cn3cncn3)CC(Br)CO2)c(Cl)c1` (stereo unspecified), the Potency entry in assay [1], in assay [6], in assay [8], in assay [9], in assay [20] and in assay [11] was “inactive” in each case. Besides, the Potency result in assay [14], in [15], in assay [18] and in assay [19] was “inactive” in each case. In addition, in assay [2], the result was inactive. Further, the Potency in assay [3] was 112 µM (active); in assay [4] it was 15.3 µM (active); in assay [7], 27.4 µM (active); in assay [10], 24.4 µM (active); in assay [12], 21.7 µM (active); in assay [17], 38.7 µM (active). In addition, the activity change, positive = activation in assay [5] is -55.5%.
With `Clc1ccc(C(OCCN2CCCCC2)c2ccccc2)cc1` (stereo unspecified), the Potency result in [1], in [3], in [6], in [8], in assay [9] and in [11] was “inactive” throughout. Further, in assay [15], the Potency entry is “inactive”. Also, in assay [2], the molecule was classed as inactive. The activity change, positive = activation in assay [5] was -17.2% [at 42.5 µM].
For the molecule `Cl/C=C\C[N+]12CN3CN(CN(C3)C1)C2`, the Potency result in [1], in [3], in assay [4], in assay [6], in assay [8] and in assay [9] was “inactive” each time. In addition, the Potency result in assay [20], in assay [11], in assay [13], in assay [14], in assay [15] and in assay [16] was “inactive” in each case. For the same molecule, the Potency result in assay [17], in assay [18] and in assay [19] was “inactive” throughout. In addition, the outcome in assay [2] was inactive. Besides, the activity change, positive = activation in [5] is -0.401%.
With `Sc1ccccc1Cl`, the Potency entry in assay [1], in [3], in assay [4], in assay [6], in assay [7] and in assay [8] was “inactive” in each case. For the same molecule, the Potency result in assay [20], in assay [10], in [11], in [13], in [15] and in [17] was “inactive” throughout. For the same molecule, the Potency result in [18] and in [19] was “inactive” throughout. In assay [2], the molecule was classed as inactive. Further, in [5], the activity change, positive = activation is 1.99% [at 42.5 µM]. In addition, the max response in assay [12] was -1.55%.
With `O=[N+]([O-])c1cc(C(F)(F)F)cc([N+](=O)[O-])c1Cl`, the Potency entry in [1], in assay [3], in [6], in [8], in assay [9] and in assay [11] was “inactive” each time. Also, the Potency entry in assay [13], in assay [14], in assay [15], in [16], in [17] and in [18] was “inactive” throughout. Further, the Potency entry in [19] is “inactive”. The outcome in assay [2] was inactive. In [4], the Potency is 61.4 µM (active). In addition, the activity change, positive = activation in assay [5] is -42.9%.
In the case of `Nc1nc(=S)[nH][nH]1`, the Potency result in [1], in [3], in [4], in assay [6], in [7] and in assay [8] was “inactive” in each case. Further, the Potency result in [20], in assay [10], in assay [11], in assay [13], in assay [14] and in assay [15] was “inactive” each time. Further, the Potency entry in assay [16] and in assay [17] was “inactive” each time. For the same molecule, the outcome in assay [2] was inactive. The activity change, positive = activation in [5] is 4.5%. In addition, the max response in assay [12] is 1.62%.
